This is one part of a sample in which hits are shown more often than they occur.
Cycloheximide cs – Cycloheximide Counterscreen for Small Molecule Inhibitors of Shiga Toxin | cell reporter, cycloheximide protein synthesis inhibition counterscreen | max response, % | 300,000 tested, 12% active; in the data active = max response mostly above about 13%, no sharp cut-off; inactive = mostly below about 14%; also: read at 38.3 µM for the half of the compounds with a filed dose
Marburg entry inh – qHTS for inhibitors of binding or entry into cells for Marburg Virus. Potency, µM (titrated, usually from 37.8 µM), actives largely listed as inhibitors. AID 540276, 2011. 300,000 tested, 1.8% active. Marburg virus pseudotyped entry inhibition, cell reporter; calls by dose curve; tested in HEK293 cells
LASV entry inh – qHTS for Inhibitors of binding or entry into cells for Lassa Virus. Lassa virus pseudotype entry inhibition, cell reporter. Potency, µM (top dose mostly 37.9 µM), hits mostly inhibitors. 300,000 tested, 1.2% active. AID 540256, 2011; calls by dose curve; tested in HEK293 cells; also: nearly all actives have a fitted effect of over 50% in size
Shiga toxin inh – A qHTS for Small Molecule Inhibitors of Shiga Toxin | Vero cells, Shiga toxin protein synthesis inhibition reporter | inhibition, % at 38.7 µM | 290,000 tested, 9.2% active | AID 2315, 2010; in the data active = inhibition mostly above about 28%, no sharp cut-off; inactive = mostly below about 43%
VACV Venus inh – qHTS for Stage-Specific Inhibitors of Vaccinia Orthopoxvirus: Venus Reporter Primary qHTS. Vaccinia virus Venus reporter expression, fluorescence. Potency, µM (doses to about 36.5 µM), hits mostly inhibitors. 330,000 tested, 0.46% active. AID 720580, 2013; calls by dose curve; tested in A549 cells; also: nearly all actives have a fitted effect of over 30% in size
Vaccinia mCherry – qHTS for Stage-Specific Inhibitors of Vaccinia Orthopoxvirus: mCherry Reporter Primary qHTS | Potency, µM (top dose mostly 36.5 µM), actives largely listed as inhibitors | 310,000 tested, 0.63% active | Vaccinia virus mCherry reporter infection, fluorescence | AID 720579, 2013; calls by dose curve; tested in A549 cells; also: nearly all actives have a fitted effect of over 35% in size
Numbers stand for hits; n = inactive; u = inconclusive; x = no result given; [ ] = another dose, or the depositor's remark.

SMILES	Cycloheximide cs	Marburg entry inh	LASV entry inh	Shiga toxin inh	VACV Venus inh	Vaccinia mCherry
CCOC(=O)c1cnc(NCc2ccccc2)nc1C	44.4	u	n	54.7	x	x
CC(C)CN1C(=O)c2ccc(C(=O)Nc3ccccc3C(=O)O)cc2C1=O	55	u	u	71	n	n
CC(C)CCNc1nc(Nc2ccccc2)c2cnn(C)c2n1	x	x	n	x	n[7.34 µM]	n[7.34 µM]
COc1cc(/C=C/C(=O)Nc2ccc(N3CCCCC3)c(S(=O)(=O)Nc3ccccc3Cl)c2)cc(OC)c1OC	n	n	u	n	n	n
Cc1ccc(-c2nc3ccc(Br)cn3c2Cc2ccsc2)cc1	x	x	x	x	n	n
CC(C)CN1C(=O)c2ccc(NC(=O)c3cccs3)cc2C1=O	40.3	u	n	192.8	n	n
CCc1cccc(C)c1NC(=O)c1cn2c3c(ccc(Cl)c3c1=O)OC(C)C2 (stereo unspecified)	x	x	n	x	n	n
Cc1ccc2ncnc(NCCC(=O)O)c2c1	n	n	n	n	x	x
Cc1cc(C)cc(OC(=O)c2snnc2C)c1	x	n	n	x	n	n
Cc1ccc(-n2c(=O)[nH]c3sc4c(c3c2=O)CCNC4)cc1C	x	u	n	x	n	n
COc1cc(/C=N/Nc2ccccn2)ccc1O	49	u	u	74	n	n
COc1ccc(C(=O)NC(=S)NC2CCSC2=O)cc1 (stereo unspecified)	n	n	n	27.0	n	n
CC1Cc2cc(/C(O)=C3/C(=O)C(=O)N(CC4CCCO4)C3c3ccco3)ccc2O1 (stereo unspecified)	41	n	n	74	n	n
O=C(COc1ccccc1N1C(=O)c2ccccc2C1=O)c1ccc(Cl)cc1	20.4	n	n	33.6	n	n
O=C(NNC(=O)c1csc(-c2cccnc2)n1)c1ccccc1	30.2	n	n	n	n	n
Cc1ccc(Cn2cc(CCC(=O)NC3CCC(C)CC3)c3ccccc32)cc1 (stereo unspecified)	x	x	u	x	n	n
CC(C)CCN1CCC(n2nccc2NC(=O)c2ccc3c(c2)OCO3)CC1	n	n	u	n	n	n
Cc1cc(C2C(=O)c3ccccc3C2=O)c(C)c(C)c1C	n	x	x	n	x	x
CCN(CC)c1ccc(/C=N/NC(=O)c2ccccn2)cc1	26	u	11µM	44	n	n
CC(CC(=O)NCc1ccccc1)C1CCCO1 (stereo unspecified)	17.5	n	n	25.9	x	x
COc1cc(OC)nc(-n2ncc(Br)c(Br)c2=O)n1	n	1.64µM	1.26µM	n	11.2µM	u
CCCc1ccc(-c2cc(C(=O)NC3=NCCS3)c3ccccc3n2)cc1	19	n	n	24	n	n
Cn1c(C(=O)N2CCc3ccccc3C2)cc2oc3ccccc3c21	37.7	u	n	61.0	n	x
Cc1nc2cc(-c3ccsc3-n3c(C)ccc3C)[nH]n2c(=O)c1Cl	n	n	n	n	n	n
COc1ccc(C(=O)C[n+]2cccc3cccc(O)c32)cc1	x	x	x	x	n	n
SMILES	Cycloheximide cs	Marburg entry inh	LASV entry inh	Shiga toxin inh	VACV Venus inh	Vaccinia mCherry
NC(=O)c1ccccc1NC(=O)NC1CCCCC1	n	n	n	n	x	x
CC(C)Oc1ccc(C(=O)Nc2ccc([N+](=O)[O-])cc2)cc1	37	x	x	119	x	x
N#CC1(NC(=O)COc2ccc3ccc(=O)oc3c2)CCCCC1	x	n	n	x	n	n
COc1ccc(S(=O)(=O)N2CCOCC2)cc1NC(=O)c1ccccc1-c1ccc(C(F)(F)F)cc1	n	u	6.3µM	n	n	n
COc1ccc(-c2nn(-c3ccccc3)cc2/C=N/NC(=O)c2ccc3c(c2)OCO3)cc1	n	n	x	n	x	x
CCOC(=O)c1ccc(C(=O)OCC)nc1	16	n	n	35	n	n
O=C(NC(=S)Nc1ccc([N+](=O)[O-])cc1)c1ccco1	x	x	x	x	n	n
Cc1ccccc1C(=O)NC(CC(C)C)C(=O)OCc1cc(=O)n2cc(Br)ccc2n1 (stereo unspecified)	28	u	n	36	n	n
COc1ccc(OCCC(=O)N2CCN(C)CC2)cc1	n	x	x	n	x	x
O=[N+]([O-])c1cc(Cl)cc(/C=N\Nc2ccccn2)c1O	n	u	u	n	u	2.24µM
O=C(N/N=C/c1c(Cl)cccc1Cl)c1ccccc1F	26	u	u	46	n	n
Cc1cnc(-n2ncc(C(=O)N(C)C3CCOC3)c2C)nc1-c1ccc(F)cc1 (stereo unspecified)	x	x	x	x	n	n
Nc1ccccc1N=Nc1ccccc1N	44	x	x	51	n	n
CC(Oc1ccc(Br)cc1)C(=O)N(Cc1ccccc1)c1c(N)n(Cc2ccccc2)c(=O)[nH]c1=O (stereo unspecified)	x	x	x	x	n	n
Cc1ccc(-n2nnc(-c3nsc(NC(=O)c4ccccc4C)n3)c2C)cc1Cl	x	x	n	x	n	n
CC1CC(Nc2ccccc2)c2ccccc2N1C(=O)c1ccco1 (stereo unspecified)	n	u	n	n	n[7.34 µM]	n[7.34 µM]
Cc1cccc(Sc2ccc([N+](=O)[O-])cn2)c1	n	n	n	n	n	u
Cc1ccc2c(c1)c(C)c(C)n2CC(O)Cn1nnc2ccccc21 (stereo unspecified)	30	21µM	u	n	x	x
O=C(Oc1ccccc1)c1ccc(NC(=O)c2ccco2)cc1	53	u	n	100	n	n
CC1CCc2sc(C(=O)NNC(=S)NC3CC3)cc2C1 (stereo unspecified)	21	n	n	n	n	n
Cc1ccc(NC(=O)c2cc(-c3cc(Cl)ccc3O)n[nH]2)cc1C	n	x	x	n	x	x
O=[N+]([O-])c1ccc(NN=C2CC3CCC2C3)c([N+](=O)[O-])c1 (stereo unspecified)	x	x	x	x	n	n
O=c1c(-c2ccc(Cl)cc2)c[nH]n1-c1ccccc1	25	x	x	78	x	x
Cc1csc(NC(=O)Nc2ccc(Cl)cc2)n1	47.7	n	n	61.7	x	x
C=CCn1c(-c2ccccc2)c[nH]c1=S	50.4	n	n	78.0	x	x
SMILES	Cycloheximide cs	Marburg entry inh	LASV entry inh	Shiga toxin inh	VACV Venus inh	Vaccinia mCherry
O=C(Nc1ccccc1Cl)c1csc(-c2cccnc2)n1	29.2	x	x	40.6	x	x
O=C(N/N=C/c1cccnc1)c1cccc(NC(=O)c2cccc(Br)c2)c1	n	n	n	n	n	u
CC(=O)c1ccc(OCc2cc(C(=O)N(C)CC3COc4ccccc4O3)no2)cc1 (stereo unspecified)	x	x	x	x	n	n
Cc1nc(N2CCCC2)ncc1C(=O)NCc1ccccc1Cl	x	x	n	x	n	n
O/N=C1/CC/C(=N\O)c2nn(-c3ccccc3)nc21	31.3	n	n	n	n	n
O=c1c(O[C@@H]2O[C@H](CO)C(O)C2O)c(-c2ccc(O)c(O)c2)oc2cc(O)cc(O)c12 (stereo partly specified)	x	x	x	x	n	n
CCn1cc(/C=N\NC(=O)c2c[nH]c3ccccc23)c(C)n1	n	n	u	74	n	n
